# Measurements taken from PubChem BioAssay (EPA / NIEHS).
# Values joined by “and” are separate entries in the source; they are usually repeats but may differ in a detail not shown here. Identical values can stand only once. Records with an inconclusive call do not appear. Some structures have more than one record in an assay (separate samples or runs), and their calls can disagree. Active and inactive are the calls of the source. Rule for the calls: active = hit-call score of the fitted dose curve at least 0.9, where 1 is the maximum; inconclusive = response in the unintended direction; inactive = score below 0.9.
# Biological target: Retinoic acid receptor RXR-alpha (Homo sapiens) (UniProt P19793)
# Sequence (P19793 whole entry, looked up): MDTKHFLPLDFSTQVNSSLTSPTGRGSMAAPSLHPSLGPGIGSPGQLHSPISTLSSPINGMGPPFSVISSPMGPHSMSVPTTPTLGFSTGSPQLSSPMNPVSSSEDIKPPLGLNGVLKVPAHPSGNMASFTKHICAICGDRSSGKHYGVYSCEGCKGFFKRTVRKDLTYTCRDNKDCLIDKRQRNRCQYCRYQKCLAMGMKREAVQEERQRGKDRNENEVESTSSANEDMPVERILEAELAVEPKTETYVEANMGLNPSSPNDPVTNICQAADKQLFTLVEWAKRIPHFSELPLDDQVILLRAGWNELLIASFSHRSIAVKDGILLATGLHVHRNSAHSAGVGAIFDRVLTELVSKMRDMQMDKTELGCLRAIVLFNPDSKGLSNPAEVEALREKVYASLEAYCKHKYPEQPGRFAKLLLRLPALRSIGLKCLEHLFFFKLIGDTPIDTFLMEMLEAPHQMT
# Experiment: OT_NURR1_NURR1RXRa_1440: Odyssey Thera (OT) 24-hour HEK293T Protein Complementation Assay for Nurr1/retinoid X receptor (RXR) (AID 2283386)
# Description: OT_NURR1_NURR1RXRa_1440 is a cell-based assay that uses HEK293T, a human kidney cell line, with measurements taken at 24 hours after chemical dosing in a 384-well plate.OT_NURR1_NURR1RXRa_1440 is one of one assay component(s) measured or calculated from the OT_NURR1_NURR1RXRa_1440 assay. It is designed to make measurements of protein fragment complementation, a form of binding reporter, as detected with fluorescence intensity signals by Protein-fragment Complementation technology.Data from the assay component OT_NURR1_NURR1RXRa_1440 was analyzed into 1 assay endpoint. This assay endpoint, OT_NURR1_NURR1RXRa_1440, was analyzed in the positive analysis fitting direction relative to DMSO as the negative control and baseline of activity. Using a type of binding reporter, measures of receptor for gain-of-signal activity can be used to understand the binding at the pathway-level as they relate to the gene RXRA. Furthermore, this assay endpoint can be referred to as a primary readout, because the performed assay has only produced 1 assay endpoint. To generalize the intended target to other relatable targets, this assay endpoint is annotated to the nuclear receptor intended target family, where the subfamily is non-steroidal.
# Protein-fragment complementation assay, or PCA, is a method for the identification and quantification of protein-protein interactions. In the PCA, the proteins of interest ("bait" and "prey") are each covalently linked to fragments of a third protein (e.g. DHFR, which acts as a "reporter"). Interaction between the bait and the prey proteins brings the fragments of the reporter protein in close proximity to allow them to form a functional reporter protein whose activity can be measured.
Structure (SMILES),outcome,AC50
CCSC(=O)N(CC(C)C)CC(C)C,inactive,
CCCCC(CC)COC(=O)c1ccccc1C(=O)O (stereo not given),inactive,
COc1c(Cl)ccc(Cl)c1C(=O)O,inactive,
COC(=O)c1ccccc1C(=O)O,inactive,
C[C@]12CC[C@@H]3c4ccc(O)cc4C[C@@H](CCCCCCCCCS(=O)CCCC(F)(F)C(F)(F)F)[C@H]3[C@@H]1CC[C@@H]2O (stereo not given in full),inactive,
S=C([S-])NCCNC(=S)[S-].[Mn+2],inactive,69.5 µM (active)
S=C(S)NCCNC(=S)S.[Mn+2].[S-]C([S-])=NCCN=C([S-])[S-].[Zn+2],inactive,40.2 µM (active) [middle of 4 runs]
COC(=O)CSc1cc(N=c2sc(=O)n3n2CCCC3)c(F)cc1Cl,inactive,
CCOC(=O)NCCOc1ccc(Oc2ccccc2)cc1,inactive,50 µM (active)
CCCCOC(=O)C(C)Oc1ccc(Oc2ccc(C(F)(F)F)cn2)cc1 (stereo not given),inactive,
CSC(=O)c1cccc2nnsc12,inactive,
OB(O)O,inactive,
O=C(O)c1ccccc1,inactive,
COCCO,inactive,
Cc1nn(C)c(Oc2ccccc2)c1C=NOCc1ccc(C(=O)OC(C)(C)C)cc1,inactive,15.7 µM (active)
CCN(Cc1c(F)cccc1Cl)c1c([N+](=O)[O-])cc(C(F)(F)F)cc1[N+](=O)[O-],inactive,
CCOC(=O)C(C)Oc1ccc(Oc2cnc3cc(Cl)ccc3n2)cc1 (stereo not given),inactive,
CCOC(=O)c1ccc(O)cc1,inactive,

Structure (SMILES),outcome,AC50
COC(=O)c1ccc(I)cc1S(=O)(=O)NC(=O)Nc1nc(C)nc(OC)n1,inactive,
CC1(C)C(C=C(Cl)Cl)C1C(=O)OCc1cccc(Oc2ccccc2)c1 (stereo not given),inactive,
O=C(O)C1(C(=O)Nc2ccc(Cl)cc2Cl)CC1,,50 µM (active)
C#CCOC(=O)[C@@H](C)Oc1ccc(Oc2ncc(Cl)cc2F)cc1,inactive,
O=C(c1ccccc1)C1CCCCC1,inactive,
c1ccc(Nc2ccccc2)cc1,inactive,
CC(=O)S[C@@H]1CC2=CC(=O)CC[C@]2(C)[C@H]2CC[C@@]3(C)[C@@H](CC[C@@]34CCC(=O)O4)[C@H]12,inactive,
CCCCOCCOCCOCc1cc2c(cc1CCC)OCO2,inactive,
C=CCOC(Cn1ccnc1)c1ccc(Cl)cc1Cl (stereo not given),,78.5 µM (active) and 79 µM (active)
CCCN(CCC)C(=O)SCC,inactive,
CCCCCOC(=O)COc1cc(N2C(=O)C3=C(CCCC3)C2=O)c(F)cc1Cl,inactive,
C[C@]12C[C@H](O)[C@H]3[C@@H](CCC4=CC(=O)CC[C@@]43C)[C@@H]1CC[C@@H]2C(=O)CO,inactive,
CCCN(CCC)c1c([N+](=O)[O-])cc(C(F)(F)F)c(N)c1[N+](=O)[O-],,35.9 µM (active) and 34.9 µM (active)
O=C(Nc1ccc([N+](=O)[O-])cc1Cl)c1cc(Cl)ccc1O,inactive,1.45 µM (active)
N#CSCSc1nc2ccccc2s1,,11.6 µM (active)
Oc1ccc(C(c2ccc(O)cc2)C(Cl)(Cl)Cl)cc1,inactive,
CCC(C)OC(=O)N1CCCCC1CCO (stereo not given),inactive,
